Reference: PubChem BioAssay AID588849 (Broad Institute, 2011)
Measured potencies and affinities stand elsewhere. Calls of active or inactive are those of the source. How the calls were made is not given here.

biological target: CAAX prenyl protease 2 (Homo sapiens) (UniProt Q9Y256); test: human Rce1 protease inhibitors, dose response, biochemical, yeast membranes, quenched-peptide fluorescence, cherry-pick (AID 588849); conditions: yeast membrane fractions expressing human Rce1, quenched-peptide fluorescence, 4 h; series mostly up to 10 µM
Sequence (Q9Y256 whole entry, looked up): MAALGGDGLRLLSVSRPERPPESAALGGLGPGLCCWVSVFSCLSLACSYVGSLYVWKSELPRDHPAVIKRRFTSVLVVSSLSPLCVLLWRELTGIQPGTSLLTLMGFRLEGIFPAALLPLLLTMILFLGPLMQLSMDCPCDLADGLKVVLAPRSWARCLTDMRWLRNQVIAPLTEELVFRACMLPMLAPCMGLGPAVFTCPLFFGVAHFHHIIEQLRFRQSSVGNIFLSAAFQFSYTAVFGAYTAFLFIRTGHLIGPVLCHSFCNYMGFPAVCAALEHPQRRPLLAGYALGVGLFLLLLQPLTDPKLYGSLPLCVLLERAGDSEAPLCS

| Structure (SMILES) | outcome |
| --- | --- |
| COc1cccc(-c2ccc(-c3noc(-c4ccccc4F)n3)c(OC)n2)c1 | inactive |
| CCn1cc(/C=C(\NC(=O)c2ccccc2F)C(=O)N2CCCC2)c2ccccc21 | inactive |
| COc1ccc(Cl)cc1C(=O)Nc1ccc2c(c1)OCO2 | inactive |
| COc1cccc(/C=N/NC(=O)c2nnn(-c3nonc3N)c2C(C)C)c1OCc1ccc(F)cc1 | inactive |
| O=C(CN(C1CCCCC1)C1CCCCC1)N1CCc2ccccc2C1 | inactive |
| Nc1nc2c(ncn2COC(CO)CO)c(=O)[nH]1 | inactive |
| Cc1cc(N2CCOCC2)n2cc(-c3ccccc3)nc2n1 | inactive |
| CC(C)c1ccc(/C=C2\SC(=S)N(CCC(=O)NCCCn3ccnc3)C2=O)cc1 | inactive |
| Cc1ccc(SCc2c(C(=O)N/N=C/c3ccccc3)nnn2-c2nonc2N)cc1 | inactive |
| CCOc1cc(CNC2CCCC2)ccc1OCc1ccccc1Cl | inactive |
| CN1CCN(Cc2c(C(=O)N/N=C/c3cccc(Br)c3)nnn2-c2nonc2N)CC1 | inactive |
| CCN(CC)Cc1c(O)ccc2c(=O)c(-c3ccccc3OC)coc12 | inactive |
| O=C1CCN(Cc2ccccc2)CCN1[C@H](CSc1ccccc1)Cc1ccccc1 | inactive |
| Cc1ccc(S(=O)(=O)CC(=O)N2CCN(c3ccccc3F)CC2)cc1 | inactive |
| CC(=O)c1c(O)cc(O)c(C(C)=O)c1O | inactive |
| COC(=O)C1CCCN1S(=O)(=O)c1ccc2ccccc2c1 (stereo not drawn) | inactive |
| COc1ccc(C2c3c(ncn(CCN4CCOCC4)c3=N)Oc3ccc4ccccc4c32)cc1 (stereo not drawn) | inactive |
| c1cnn(Cc2cnc(N3CCOCC3)s2)c1 | inactive |
| O=S(=O)(c1ccccc1)c1nc(-c2ccco2)oc1N1CCCCC1 | inactive |

| Structure (SMILES) | outcome |
| --- | --- |
| CCOc1ccc(C2C(C(=O)OC)=CN(C(C)c3ccccc3)C=C2C(=O)OC)cc1 (stereo not drawn) | inactive |
| Cc1ccc(Nc2nc(-c3ccc(S(=O)(=O)N4CCOCC4)cc3)cs2)cc1Cl | inactive |
| COC(C/C=C/[C@H](O)[C@H](C)OCc1ccccc1)OC | inactive |
| CC1(c2nnc(-c3cccc(Cl)c3)o2)CC(c2cccc(F)c2)=NO1 (stereo not drawn) | inactive |
| CC(C)N1CCN(Cc2ccc(OCc3ccccc3)cc2)CC1CCO (stereo not drawn) | inactive |
| COc1cccc(CNc2nc3nc(C)cc(C)n3n2)c1 | inactive |
| CC(C)CNC(=O)COc1cccc(C(=O)NCc2ccccc2)c1 | inactive |
| CCOc1ccc(-c2c(C(=O)N/N=C/c3cccs3)nnn2-c2nonc2N)cc1 | inactive |
| COC(=O)c1ccccc1NC(=O)NCc1cccnc1 | inactive |
| NC(=NCCCCCCN=C(N)/N=C(\N)Nc1ccc(Cl)cc1)/N=C(\N)Nc1ccc(Cl)cc1 | inactive |
| Cc1c(C)c2ccc(OC(C)C(=O)NCCCN3CCOCC3)c(C)c2oc1=O (stereo not drawn) | inactive |
| COC(=O)c1cnn2c3c(c(C)nc12)CCCC3 | inactive |
| CCOc1ccc(N(Cc2ccc(OC)cc2)C(=O)c2ccco2)cc1 | inactive |
| c1ccc(CNc2nc(N3CCN(Cc4ccccc4)CC3)nc3ccccc23)cc1 | inactive |
| O=C(Nc1ccc(N2CCOCC2)c(Cl)c1)c1cc2ccccc2o1 | inactive |
| CCOC(=O)C[C@H]1c2ccccc2S(=O)(=O)N1Cc1cc(OC)c(OC)c(OC)c1 | inactive |
| N=c1c(C(=O)NCc2ccc(F)cc2)cc2c(=O)n3ccccc3nc2n1Cc1cccnc1 | inactive |
| CCCN(CCC)CCNC(=O)c1cc2c(-c3ccccc3F)nn(C)c2s1 | inactive |
| O=C(COC(=O)c1ccccc1Cc1ccccc1)NC1CCS(=O)(=O)C1 (stereo not drawn) | inactive |
